A selection: hits, their analogues and other compounds. The true share with any hit is near 21%.
NS1 inh: qHTS Assay for Inhibitors of Influenza NS1 Protein Function | Potency, µM (doses to about 46.1 µM) | 270,000 compounds, 0.4% hits | AID 2326, 2010; calls by dose curve; note: actives are rising curves; nearly all actives have a fitted effect of over 50% in size
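Compounds were scored for reversing the slow growth caused by influenza A NS1 in S. cerevisiae, measured by optical density at 600 nm. Assay medium contained 2% galactose at pH 6.0; NS1-free yeast of the same strain were the positive control.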
Pf growth 96h: Primary qHTS for delayed death inhibitors of the malarial parasite plastid, 96 hour incubation; P. falciparum luciferase reporter growth, 96 h; AID 504834, 2011; Potency, µM (series often up to 28.7 µM), actives largely listed as inhibitors; 320,000 compounds, 6.9% hits
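Readout is luminescence from an integrated firefly luciferase in P. falciparum. Red cells, 2% hematocrit and 0.05% parasitemia final, were cultured with compound through two parasite generations (96 hours) at 37 C, 5% CO2.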
Sm TGR block: qHTS Assay for the Inhibitors of Schistosoma Mansoni Peroxiredoxins. Potency, µM (highest dose often 114 µM), usual class: inhibitors. AID 485364, 2010. purified TGR, DTNB reduction, TNB absorbance 405 nm. 360,000 compounds, 3% hits. Schistosoma mansoni thioredoxin glutathione reductase (TGR), Q962Y6; note: nearly all actives have a fitted effect of over 60% in size
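Kinetic colorimetric format: TGR-catalysed, NADPH-driven DTNB reduction monitored via TNB absorbance. Enzyme dispensed at 20 nM; compound exposure 15 min at room temperature before reaction start.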
CHX counter: Cycloheximide Counterscreen for Small Molecule Inhibitors of Shiga Toxin; cell reporter, cycloheximide protein synthesis inhibition counterscreen; max response, %; 300,000 compounds, 12% hits; in the data active = max response mostly above about 13%, no sharp cut-off; inactive = mostly below about 14%; note: read at 38.3 µM for the half of the compounds with a filed dose
Pf growth 48h: Primary qHTS for delayed death inhibitors of the malarial parasite plastid, 48 hour incubation | P. falciparum luciferase growth in erythrocytes, 48 h | Potency, µM (titrated, usually from 28.7 µM), hits mostly inhibitors | 310,000 compounds, 5.9% hits
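Luciferase-expressing parasites in RBCs, 2% Hct / 0.1% parasitemia final; RPMI 1640 + 0.5% Albumax; 37 C, 5% CO2, one generation; luminescence read-out, lower signal = inhibition.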
Shiga inhibitor: A qHTS for Small Molecule Inhibitors of Shiga Toxin. Vero cells, Shiga toxin protein synthesis inhibition reporter. inhibition, % at 38.7 µM. 290,000 compounds, 9.2% hits; in the data active = inhibition mostly above about 28%, no sharp cut-off; inactive = mostly below about 43%
Of the large screens only hits and unclear results are named; the others gave an inactive call. Unless noted, calls come from the whole dose curve; as a rule, active = well fitted curve in the direction sought with a large enough effect; inconclusive = small, poorly fitted or top-dose-only effect, or another doubt; inactive = no such curve, though single readings can be large; an effect the other way counts as inactive or inconclusive.

CN(C)C(CNC(=O)CCc1nc2sc3c(c2c(=O)[nH]1)CCCC3)c1ccccc1 (stereo not drawn)	Pf growth 96h inconclusive, Pf growth 48h inconclusive (no result: NS1 inh, CHX counter, Shiga inhibitor)
C=CCn1cc(C(C)=O)c(=O)[nH]c1=O	none (no result: NS1 inh)
COc1ccc(Cn2c(=O)c3oc4ccccc4c3n(Cc3cccc(C)c3)c2=O)cc1	none (no result: NS1 inh, Pf growth 96h, CHX counter, Pf growth 48h, Shiga inhibitor)
O=C(NCc1ccccn1)Nc1ccc(Br)cc1Cl	Pf growth 96h 9.3µM, CHX counter 63, Shiga inhibitor 136
CCOC(=O)c1cnc(NCc2ccccc2)nc1C	CHX counter 44, Shiga inhibitor 55
CCN(CC)c1ncnc2c1cnn2Cc1ccc(Cl)cc1	Pf growth 48h inconclusive
Cc1ncc(CN2CCCC(C(=O)c3ccc(C(C)(C)C)cc3)C2)s1 (stereo not drawn)	Pf growth 96h inconclusive, CHX counter 9.9, Pf growth 48h inconclusive
CC(=O)N[C@@H](CCCNC(=N)N)C(=O)N[C@H](CC1CCCCC1)C(=O)N[C@@H]1CCC2SC[C@@H](C(=O)N[C@H](CCCNC(=N)N)C(=O)N[C@H](Cc3ccc(Cl)cc3)C(N)=O)N2C1=O (stereo partly drawn)	none (no result: NS1 inh, Pf growth 96h, Sm TGR block, Pf growth 48h)
c1ccn2cc(CSc3nnc4ccccn34)nc2c1	CHX counter 57, Shiga inhibitor 120 (no result: Pf growth 48h)
Cc1cccc(-n2nc3c(c2NC(=O)c2ccco2)CS(=O)C3)c1C (stereo not drawn)	Pf growth 96h inconclusive (no result: NS1 inh)
N#C/C(=C\C=C\c1ccccc1)c1nc(-c2ccc(Cl)cc2)cs1	none
O=C(NC1CCOc2ccccc21)c1ccccn1 (stereo not drawn)	none
COc1ccc(-c2n[nH]c3c2C(c2ccc(OC)c(OC)c2)N(c2ccccc2)C3=O)cc1 (stereo not drawn)	Pf growth 96h 0.12µM (no result: Pf growth 48h)
CCN(CC)CCC(c1ccc(OC)cc1)c1c(O)cc(OC)cc1OC (stereo not drawn)	Pf growth 96h 1.3µM, Pf growth 48h 1.3µM
CCNc1oc(-c2cccc3ccccc23)nc1C#N	Shiga inhibitor 58
CCn1cc(C(=O)NCCc2ccccc2)c(=O)c2cc(S(=O)(=O)N(C)C)ccc21	Pf growth 96h 13µM, Pf growth 48h inconclusive
CC(C(=O)Nc1cc([N+](=O)[O-])ccc1Cl)N1CCN(c2ccccc2O)CC1 (stereo not drawn)	Pf growth 96h inconclusive, Pf growth 48h 6.57µM
O=C(CSc1nc2c(cnn2-c2ccc(F)cc2)c(=O)[nH]1)N1N=C(c2cccs2)CC1c1ccc(F)cc1 (stereo not drawn)	Pf growth 96h 9.3µM, Pf growth 48h inconclusive
COc1ccc(NS(=O)(=O)c2ccc3c(c2)N(C(C)=O)CCO3)cc1	Pf growth 96h inconclusive
CCCC(=O)NC(Oc1ccc(OC)cc1)C(Cl)(Cl)Cl (stereo not drawn)	none (no result: Sm TGR block)
COC(=O)c1ccc2nc(C)c(C)nc2c1	none
CC(C)(C)c1ccc(C2CC2C(=O)N/N=C\c2ccc[nH]2)cc1 (stereo not drawn)	CHX counter 11.9, Pf growth 48h inconclusive
Cc1onc(-c2ccccc2)c1CNC(=O)Nc1ccccc1	Pf growth 96h inconclusive
CC(=O)Nc1ccc(Nc2cc(C)c3ccccc3n2)cc1	Pf growth 96h inconclusive
COc1cccc(/C=N/NC(=O)CNC(=O)COc2ccccc2)c1O	Pf growth 48h inconclusive
CC(C(=O)c1c[nH]c2ccccc12)N1CCc2ccccc2C1 (stereo not drawn)	Pf growth 96h 2.9µM, Pf growth 48h inconclusive
COc1cc(-c2nnc(-c3cccs3)o2)cc(OC)c1OC	none (no result: Pf growth 96h)
O=C(c1cc2c(s1)-c1ccccc1OC2)N1CCCC1	none (no result: Pf growth 48h)
COc1ccccc1CCNC(=O)C1CCN(c2nnc(-n3cccc3CNc3ccc(C)cc3)s2)CC1	none (no result: NS1 inh, Pf growth 96h, CHX counter, Pf growth 48h, Shiga inhibitor)
Brc1ccc(-c2nnc(-c3cccc(Br)c3)o2)cc1	NS1 inh inconclusive, Pf growth 96h inconclusive, Pf growth 48h inconclusive
Clc1nc2c(-c3ccccc3)nnn2c2ccccc12	Sm TGR block inconclusive, CHX counter 24
Cc1cccn2c(=O)nc(SCC(=O)N3N=C(c4cccs4)CC3c3ccc(F)cc3)nc12 (stereo not drawn)	Pf growth 96h 3.7µM, Pf growth 48h 8.3µM (no result: NS1 inh, CHX counter, Shiga inhibitor)
c1ccc2c(c1)nc1n2CC2CON(C3CCCCC3)C12 (stereo not drawn)	none
Clc1ccc(OCc2nnc3n2CCCCC3)c(Cl)c1	CHX counter 27.9, Shiga inhibitor 55.7
CN(C)C(CNC(=O)CSc1nc2sc3c(c2c(=O)n1C)CCCC3)c1ccccc1 (stereo not drawn)	Pf growth 96h 11.7µM, Pf growth 48h inconclusive (no result: NS1 inh, CHX counter, Shiga inhibitor)
CCOC(=O)CC(=O)c1sc2c(c1N)c(=O)[nH]c(=O)n2-c1ccc(OC)cc1	Pf growth 96h 5.2µM, Pf growth 48h inconclusive
O=c1[nH]c(=O)n(Cc2ccccc2)c2nc(-c3ccc(Oc4ccc(F)cc4)c([N+](=O)[O-])c3)n(CCO)c12	Pf growth 96h inconclusive, Pf growth 48h 13µM
Cn1cc(C(c2ccccc2OCC(=O)O)c2cn(C)c3ccccc23)c2ccccc21	NS1 inh inconclusive, Pf growth 96h 5.2µM
COc1ccc(-n2c(Cc3cccn3C)nnc2SCC(=O)NCc2ccco2)cc1	Sm TGR block 56.2µM, Pf growth 48h inconclusive
CC1CCN(c2cc(N)c(Cl)cc2[N+](=O)[O-])CC1	none
CCCSc1ccc(C(=O)Nc2ccc(Cl)cc2)cn1	CHX counter 28
Cc1ccc(-c2nc(=S)c3c(n2CC2CCCO2)CC(C)(C)OC3)cc1 (stereo not drawn)	Pf growth 96h inconclusive (no result: Pf growth 48h)
O=C(c1cc2c(s1)-c1ccccc1OC2)N1CCC2(CC1)OCCO2	CHX counter 39.8, Shiga inhibitor 38.6
CCN(CC)C(=O)CC(c1ccc(OC)cc1)c1c(O)cc(OC)cc1OC (stereo not drawn)	Pf growth 48h inconclusive
O=c1oc2ccccc2c(N2CCOCC2)c1[N+](=O)[O-]	none (no result: Sm TGR block)
CCOC(=O)CSc1nc2ccc(N)cc2s1	none
CCCNC(=O)c1cc(-c2ccc3c(c2)OCO3)on1	CHX counter 31, Shiga inhibitor 86
CC(=O)NC1CSCC1OC(C)=O (stereo not drawn)	Pf growth 96h 9.3µM
